Source: PubChem BioAssay (NCI)
About 83,000 compounds went through this panel and 20% of them were active in at least one assay; those are over-represented in the sample as a whole.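 The test compound was applied at a single concentration to cells in 96-well plates for 48 hours, and percent growth was recorded.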 Active and inactive are the calls of the source. The calls were made as follows: active = growth percent below 10; inactive = the rest.

Each compound was assayed on NCI-H322M lung (assay: NCI-60 one-dose screen, 48 h (100 = growth as untreated, 0 = no growth, -100 = all killed)). Details: 10 µM unless noted.

**Q.** For `CCOC(=O)c1cc(C(=O)c2cc(OC)cc(OC)c2)n2ncccc12`, which growth is on record?
**A.** 72.5% (inactive)

**Q.** Which growth does the source give for `CO[C@H]1/C=C/O[C@@]2(C)Oc3c(C)c(O)c4c(O)c(c5c(nc6cc(C)ccn65)c4c3C2=O)NC(=O)/C(C)=C\C=C\[C@H](C)[C@H](O)[C@@H](C)C(O)[C@@H](C)[C@H](OC(C)=O)[C@@H]1C` (stereo not given in full) here?
**A.** 97.4% (inactive)

**Q.** With `CN1CCN(Cn2nc(-c3cc(Cl)cc(Cl)c3Cl)oc2=S)CC1` as the compound, how does the growth read?
**A.** 101% (inactive)

**Q.** With `COC1=C(OC)C(=O)C(CCCCCCCCCCO)=C(C)C1=O` as the compound, how does the growth read?
**A.** 112% (inactive)

**Q.** Which growth does the source give for `COCCn1cc(-c2nc(-c3cc4cccnc4n3C)cs2)c2cc(OC)ccc21` here?
**A.** 26% (inactive)

**Q.** How did the growth turn out when `O=C(/C=C/c1ccc(Cl)cc1)c1ccc(-n2cc(CN3CCN(c4cc5c(cc4F)c(=O)c(C(=O)O)cn5C4CC4)CC3)nn2)cc1` was run?
**A.** 78.1% (inactive)

**Q.** `Cc1ccc(S(=O)(=O)c2nc(-c3ccccc3)oc2S(C)=O)cc1` (stereo not given) was tested. Which growth did it give?
**A.** 79.9% (inactive)

**Q.** `CNC(=O)c1cc(Oc2ccc3nc(NC(=O)Nc4ccc(F)cc4F)sc3c2)ccn1` was tested. Which growth did it give?
**A.** 62.2% (inactive)

**Q.** With `CCCCN(CCC#N)C(N)=O` as the compound, how does the growth read?
**A.** 107% (inactive)

**Q.** `COc1cccc(/C=C2\CCc3ccccc3C2=O)c1` was tested. Which growth did it give?
**A.** 98% (inactive)

**Q.** For `C#Cc1c(I)n(C2OC(CO[Si](C)(C)C(C)(C)C)C3OC(C)(C)OC32)c(=O)[nH]c1=O` (stereo not given), which growth is on record?
**A.** 113% (inactive)

**Q.** Which growth does the source give for `COc1cc(/C=C2\C(=O)N(CCOc3cc(O)c4c(=O)cc(-c5ccccc5)oc4c3)c3ccccc32)cc(OC)c1O` here?
**A.** 90.7% (inactive)

**Q.** For `O=C1c2ccccc2-c2c1c1ccncc1c(=O)n2CCCn1ccnc1`, which growth is on record?
**A.** 83.8% (inactive)

**Q.** With `COc1cc(OCc2cccc(-c3ccccc3)c2C)cc(OC)c1CN1CCCCC1C(=O)NCCOCCOCCN` (stereo not given) as the compound, how does the growth read?
**A.** 89.6% (inactive)

**Q.** How did the growth turn out when `COc1ccc(-c2cn(Cc3ccc4c(Br)cc(Br)c(O)c4n3)nn2)cc1` was run?
**A.** 100% (inactive)

**Q.** How did the growth turn out when `O=c1c(Cc2ccc(F)cc2)cc(-c2ccccc2)nn1C/C(=N/O)c1ccccc1` was run?
**A.** 70% (inactive)

**Q.** With `C1=C2CCCC3=Cc4ccccc4OC23Oc2ccccc21` as the compound, how does the growth read?
**A.** 50.8% (inactive)

**Q.** With `N/C(=N\c1nc2ccccc2s1)NC(=O)Nc1ccccc1` as the compound, how does the growth read?
**A.** 74.3% (inactive)

**Q.** For `C=C(C)[C@@H]1CC[C@]2(COCCCNCCCN)CC[C@]3(C)[C@H](CC[C@@H]4[C@@]5(C)CC[C@H](OCCCN)C(C)(C)[C@@H]5CC[C@]43C)[C@@H]12`, which growth is on record?
**A.** 41.7% (inactive)

**Q.** With `N#CC1=C(N)Oc2c(ccc3ccccc23)C1c1cc2ccccc2n2nnnc12` (stereo not given) as the compound, how does the growth read?
**A.** 34% (inactive)

**Q.** With `CC(C)(C#N)c1cc(C(=O)Nc2cc(Nc3ncccc3-c3ncnc4nc[nH]c34)ccc2F)cc(C(F)(F)F)c1` as the compound, how does the growth read?
**A.** 67.2% (inactive)

**Q.** How did the growth turn out when `CN1CCN(CC(=O)N(C)c2ccc(N=C(c3ccccc3)c3c(O)[nH]c4ccc([N+](=O)[O-])cc34)cc2)CC1` was run?
**A.** 82.4% (inactive)

**Q.** For `Cc1c(Cl)cccc1NC(=O)c1sc2nc3c(cc2c1N)CCCC3`, which growth is on record?
**A.** 74.2% (inactive)

**Q.** How did the growth turn out when `COC(=O)c1c(C)nc(C)c2c1C(=O)C(Br)=C(NCCN1CCOCC1)C2=O` was run?
**A.** 96.2% (inactive)

**Q.** For `COc1ccccc1NC(=O)n1c(=O)cc(C)c2ccc(O)cc21`, which growth is on record?
**A.** 103% (inactive)

**Q.** `C#CCOC(=O)C(N)CSSCC(N)C(=O)O` (stereo not given) was tested. Which growth did it give?
**A.** 91.2% (inactive)

**Q.** With `CN(C)CCOc1nc2c3cc([N+](=O)[O-])ccc3nn2c2ccccc12` as the compound, how does the growth read?
**A.** 59.6% (inactive)

**Q.** `CC(=O)Oc1ccccc1C(=O)N(Cc1ccc2c(Cl)cc(Cl)c(O)c2n1)c1ccccc1` was tested. Which growth did it give?
**A.** 54.9% (inactive)

**Q.** Which growth does the source give for `C=CCOC(=O)C1=C(C)N(CC)C(=O)N(CC)C1c1c(Cl)n(C)c2ccccc12` (stereo not given) here?
**A.** 74.4% (inactive)

**Q.** `CNC(=O)c1cc(Oc2ccc3nc(NC(=O)c4cc(C(F)(F)F)cc(C(F)(F)F)c4)sc3c2)ccn1` was tested. Which growth did it give?
**A.** 15.1% (inactive)

**Q.** How did the growth turn out when `COc1cc(C2=Nc3c(N)nc(N)nc3NC(c3cccc(Nc4ccnc5cc(C(F)(F)F)ccc45)c3)C2)cc(OC)c1OC` (stereo not given) was run?
**A.** 86.9% (inactive)

**Q.** With `c1ccc2[nH]c(-c3ccc(-c4nccc5c4[nH]c4ccccc45)cc3)nc2c1` as the compound, how does the growth read?
**A.** 58.7% (inactive)

**Q.** How did the growth turn out when `COc1ccc(/C=C2/CCc3cc4ccc(OC)cc4[o+]c32)c(O)c1` was run?
**A.** 84.6% (inactive)

**Q.** With `Cc1c(-c2cnc3ccc(Cl)cc3c2C(=O)O)nnn1-c1ccc(Cl)cc1` as the compound, how does the growth read?
**A.** 93.6% (inactive)

**Q.** For `COc1ccc(NC(=O)c2ccc(NC3=C(c4ccc(Cl)cc4)C(=O)NC3=O)cc2)cc1`, which growth is on record?
**A.** 85.2% (inactive)

**Q.** `O=C1CC2C=CCN2C=C1NC(=O)c1ccccc1` (stereo not given) was tested. Which growth did it give?
**A.** 99.8% (inactive)

**Q.** With `COc1cccc(CNc2nnc(C)c(C)n2)c1O` as the compound, how does the growth read?
**A.** 108% (inactive)

**Q.** With `COc1cc2c(c(OC)c1OC)CCC(c1cccc(C(=O)Nc3ccc([N+](=O)[O-])cc3)c1)O2` (stereo not given) as the compound, how does the growth read?
**A.** 68.3% (inactive)

**Q.** Which growth does the source give for `CO[C@]12C=C/C(=C(/C(=O)OCc3cccnc3)C(=O)CCCCCCCC[C@]3(OC)C=C/C(=C(/C(=O)OCc4cccnc4)C(=O)CCCCCCCC1)O3)O2` here?
**A.** -85% (active)

**Q.** How did the growth turn out when `O=c1cc(-c2nccc3c2[nH]c2ccccc23)c2cc(Cl)ccc2o1` was run?
**A.** 81.6% (inactive)
